Assay results from ChEMBL document CHEMBL3433997, “St. Jude Leishmania screening dataset” (2016).

Biological target: Glucose transporter (Leishmania mexicana) (UniProt O61059)
Experiment: ST_JUDE_LEISH: Cytotoxicity at 2uM final concentration against transgenic Leishmania Mexicana promastigotes LmGT2 that are glucose transport deficient and complemented with the L. Mexicana glucose transporter 2. Activity is measured by DNA content using SYBR green in vitro
Type: functional

Row | Compound | inhibition [%]
1 | O=C(NCc1ccc(C(=O)N2CCC(N3CCCCC3)CC2)cc1)c1cc(-c2cccc(C(F)(F)F)c2)ccc1O | 7.14
2 | Cc1cc(=NN=Cc2ccc(Cl)cc2)c2cc(F)ccc2[nH]1 | -0.34
3 | Cn1cncc1C(=O)Nc1cccc(-c2cccc(-c3nc4cc(C(F)(F)F)ccc4[nH]3)c2)c1 | -0.89
4 | O=C(/C=C/c1ccc(Cl)c(Cl)c1)N1CCC(NCc2c[nH]c3ccccc23)CC1 | 1.05
5 | COc1ccc2ncc(F)c([C@H](O)CN3CCC(NCc4cc5c(cn4)OCCO5)CC3)c2c1 | 2.51
6 | CC(C)c1ccc(NC(=O)c2ccc(NCCCN(C)Cc3ccccc3)c([N+](=O)[O-])c2)cc1 | -0.53
7 | O=C(Nc1cc(F)cc(F)c1)N[C@H]1CCN(CCCCCNC(=O)C2CC2c2ccc(Cl)c(Cl)c2)C1 (stereo not given in full) | -1.55
8 | COc1ccc(-c2ccc(NC(=O)c3ccc(C#N)cc3)cc2)cc1CNC(C)C | 2.38
9 | CN1CCC(N2CCN(Cc3cccc(-c4ccc(-c5nc6cc(F)ccc6[nH]5)cc4)c3)CC2)CC1 | 2.66
10 | Cc1cc(-c2nc3ccc(C(=O)NCc4ccccc4)cc3n2C2CCN(C(=O)c3ccc(-c4ccccc4)cc3)CC2)ccn1 | 1.94
11 | Fc1cc(Cl)ccc1Nc1ccnc2cc(-c3scnc3CNCCN3CCOCC3)ccc12 | 0.33
12 | COc1ccc(NC(=O)Nc2nc(-c3ccc(Cl)c(C)c3)cs2)cc1N1CCN(C)CC1 | 2.63
13 | Cc1cc(O)c(C(C)C)cc1C1(c2cc(C(C)C)c(O)cc2C)OC(=O)c2ccccc21 | 6.75
14 | COc1ccc2nc3cc(Cl)ccc3c(Nc3ccc(Sc4ccc(Nc5c6ccc(Cl)cc6nc6ccc(OC)cc56)cc4)cc3)c2c1 | 3.6
15 | CCN(CCCN1CCCCC1)c1cc(C)nc(Nc2cccc(C(F)(F)F)c2)n1 | 11
16 | COc1ccc2nc3cc(Cl)ccc3c(NCCN(C)C)c2c1 | 6.53
17 | COc1ccc(-c2ccc(CNCc3ccccc3)cc2)cc1S(=O)(=O)NCCN1CCCC1 | -1.36
18 | Cn1c(N)c(N=O)c(=O)[nH]c1=O | 1.58
19 | COc1cccc2sc(Nc3nc(-c4ccccn4)cs3)nc12 | 2.52
20 | Cc1ccc(CCNCC(O)c2cccc(C(F)(F)F)c2)cc1 (stereo not given) | 1.78

Row | Compound | inhibition [%]
21 | O=C(Cn1c(SCc2cccc(F)c2F)cc(=O)c2ccccc21)N(Cc1ccc(-c2ccc(C(F)(F)F)cc2)cc1)C1CCN(CCO)CC1 | -1.32
22 | Cc1cc(Nc2ccc(O)cc2)nc2cc(O)ccc12 | 3.51
23 | Cc1nnsc1C(=O)Nc1ccc(-c2ccc(-c3nc4ccccc4[nH]3)s2)cc1 | 1.47
24 | O=S(=O)(Nc1ccc(CCN2CCC(N3CCCCC3)CC2)cc1)c1ccc2ccccc2c1 | 4.79
25 | CC1CN(Cc2cccc(-c3ccc(-c4nc5cc(F)ccc5[nH]4)cc3)c2)CC(C)O1 (stereo not given) | 2.23
26 | CCCC[C@@H](C(=O)NCCc1ccc(Cl)cc1)N1C(=O)CCC1C(=O)Nc1ccc(Cl)c(Cl)c1 (stereo not given in full) | 0.19
27 | Oc1ccc2[nH]cc(C3CCN(CCC(c4ccccc4)c4ccccc4)CC3)c2c1 | 4.21
28 | CC(C)(C(=O)Nc1ccc(N2CCC3(CCCN(CC4CC4)C3)CC2)c(Cl)c1)c1cccc(C(F)(F)F)c1 | 1.72
29 | CO/C(=C\C=C\c1cc2cc(Cl)c(Cl)cc2[nH]1)C(=O)NC1CC2CCC(C1)N2C (stereo not given) | -1.99
30 | Cc1ccc(-c2cc(C(=O)Nc3ccc(S(=O)(=O)N4CCCCC4)cc3)[nH]n2)c(O)c1 | -0.53
31 | CC(C)NCc1cccc(-c2cccc(-c3nc4cc(F)ccc4[nH]3)c2)c1 | 11.6
32 | CC(C)CN1C(=O)c2ccccc2C(C(=O)Nc2cccc(C#N)c2)C1c1cccs1 (stereo not given) | -1
33 | CC(C)NCc1ccc(-c2ccc(CN3CCCC(c4ccccc4)C3)cc2)c(C(=O)NCC2CCCCC2)c1 (stereo not given) | -6.06
34 | C=CCc1cc(Cc2cnc(N)nc2N)c2ccc(C)nc2c1OC | 5.13
35 | CNC(=O)C1Cc2c([nH]c3ccc(Br)cc23)C2(CCN(CCc3ccccc3)CC2)N1 (stereo not given) | 6.65
36 | COc1ccc2nccc(N3CCC(NCCNCc4ccc5c(n4)NC(=O)CO5)C3)c2n1 (stereo not given) | 1.15
37 | CN1CCCc2ccc(NC(=O)c3ccc(-c4cc(C(F)(F)F)nn4C)s3)cc2C1 | -2.38
38 | COc1ccccc1C(=O)C1CCCN(C(=O)c2ccccc2C(F)(F)F)C1 (stereo not given) | 9.65
39 | COc1cc2c(C3CCN(CC4CCN(C(=O)/C=C/c5ccc(Cl)c(Cl)c5)CC4)CC3)c[nH]c2cn1 | -0.88
40 | O=C1CCCN1CCCNCc1cccc(-c2ccc(-c3nc4cc(C(F)(F)F)ccc4[nH]3)s2)c1 | 4.33
